The record followed here is PubChem BioAssay.

Inconclusive results are not listed. The source made the active and inactive calls.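 How the source made its calls, unless noted: active means RAM network inhibition above 8.4% in each of two replicates, 3 SD over the compound average; inconclusive means above 8.4% inhibition in only one replicate; inactive means 8.4% inhibition or less in each replicate.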

Assay [1] is described as follows: reduced viability of SK-BR-3 breast cancer cells – cell-based, 24 h, human, pilot screen (AID 572;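 active means viability at or below 10% of carrier control in both of two separate runs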;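 further: compound exposure lasted between 18 and 24 h rather than exactly 24 h; 100% = carrier-treated control wells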). The conditions noted are these: SK-BR-3 viability, CellTiter-Glo luminescence, at 10 µM, stronger effect = lower value. For orientation: Cellular ATP, detected with luciferase, serves as a proxy for viable cell number.
A short description of assay [2]: HUVEC growth inhibition – cell-based, human, primary screen (AID 575;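 active means viability at or below 30% in both replicate assays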;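 further: 100% = median of untreated cell wells with 0.1% DMSO on each plate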). The note with it: HUVEC proliferation, CellTiter-Glo luminescence, 72 h; at 10 µM; stronger effect = lower value.
Assay [3] can be described thus: H69AR cell proliferation blockers – human, duplicate replicates, primary screen (AID 580;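 active means viability at or under a set limit in both replicates, limit being median viability minus 3 SD, cut at about 48% in these data, passing the limit was not always enough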;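 further: 100% = mean luminescence of untreated wells and 0% = no signal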). The conditions noted are these: H69AR lung tumor cells viability, ATP luminescence, 72 h; at 10 µM; stronger effect = lower value.
Assay [4] in a line: MRP1 drug-resistance reversers in H69AR cells – cell-based, doxorubicin co-treatment, pilot screen (AID 601;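 active means viability loss from added drug above about 55%, and viability with drug at most 40%, in both replicates, limit read from the data, passing the limit was not always enough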). The conditions noted are these: CellTiter-Glo, 72 h, at 10 µM; for differential viability (reversal): stronger effect = higher value.
A short description of assay [5]: yeast transport mutant growth inhibition pilot in 384-well plates, post-Golgi transport modulator project (AID 636; in the data active means inhibition above about 31%). The note with it: absorbance 615 nm, about 18 h, stronger effect = higher value.
The nature of assay [6]: growth suppression of yeast trafficking mutant, preliminary HTS, modulators of trafficking downstream of Golgi apparatus project, 1536-format plate, OD 615 nm (AID 637; in the data active means inhibition above about 30%). The note with it: yeast transport mutant growth, absorbance 615 nm, 18 h; stronger effect = higher value.
Assay [7] can be described thus: S. cerevisiae growth inhibition in permissive medium (OD615), pilot counter-assay for S. cerevisiae lifespan shortening project, permissive growth control (AID 705;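 active means growth inhibition above 25% in both replicates, a cutoff set 3 SD above the mean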). The note with it: OD615, 24 h, at 10 µM, stronger effect = higher value.
Assay [8] is described as follows: S. cerevisiae growth inhibition in restrictive medium, OD615, pilot screen, restrictive growth control, yeast lifespan reduction project (AID 706;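 active means growth inhibition above a set limit, 3 SD over mean compound inhibition, in both replicates, cut at about 43% in these data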;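 further: modified DeaD lifespan yeast strain shifted to restrictive glucose medium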). The conditions noted are these: OD615, 48 h, at 10 µM, stronger effect = higher value.
The nature of assay [9]: doxorubicin toxicity protection in MRP-1 cells – H69AR cells, CellTiter-Glo, duplicate, MRP-1 activator project, pilot screen (AID 807;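 active means viability increase at or above a cutoff of the median across tested compounds plus 3 SD, cut at about 8.5% in these data, passing the limit was not always enough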;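 further: compound pretreatment 18-22 h then 72 h combined with doxorubicin; 0% = doxorubicin alone and 100% = vehicle without doxorubicin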). The conditions noted are these: H69AR viability with doxorubicin, CellTiter-Glo luminescence; at 10 µM; stronger effect = higher value.
Assay [10] in a line: viability of HCT116 without oncogenic beta-catenin – human colon tumor cells, pilot screen (AID 823;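 active means cell viability at or below a set limit in both duplicate runs, the limit being the all-compound median minus 4 SD, cut at about 23% in these data, passing the limit was not always enough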;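 further: 0% = wells killed by 20 µM Hyamine and 100% = untreated DMSO cell wells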). The conditions noted are these: HCT116 beta-catenin knockout viability, CellTiter-Glo, 60 h; at 10 µM; stronger effect = lower value.
A short description of assay [11]: viability of PTEN-null HCT116 cells – cell-based, HCT116 clonal line, CellTiter-Glo, pilot screen (AID 824;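 active means viability at or below 27.92% in each of two runs, the all-compound median minus 4 SD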;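 further: 0% = 20 µM Hyamine control and 100% = vehicle cell control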). The note with it: HCT116 PTEN-deleted viability, 60 h, at 10 µM, stronger effect = lower value.
Assay [12] is described as follows: RAM pathway blockade in budding yeast – dse1pr::URA3 reporter, 5-FOA selection, pilot screen (AID 869;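 active means inhibition over a set limit, the all-compound mean plus 3 SD, in both replicate runs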;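 further: 0% = DMSO wells with no growth and 100% = 10 µM 1-NA-PP1 with full growth; RAM network block rescues cells from 5-FOA so hits raise OD615 growth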). The note with it: S. cerevisiae dse1pr::URA3 5-FOA growth, OD615, 2 d; at 10 µM; stronger effect = higher value; strain carries analog-sensitive mutant Cbk1 kinase.
A short description of assay [13]: RAM signaling pathway blockade in yeast – S. cerevisiae, Pdr1DBD-CYC8 efflux-inhibited sensitized strain, primary screen (AID 1298).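 Further: 0% = DMSO untreated cells without growth and 100% = 10 µM 1-NA-PP1 full growth; higher means more yeast growth rescued from 5-FOA killing.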 The note with it: S. cerevisiae cbk1-as DSE1-URA3 strain, 5-FOA growth OD615, 2 d; at 50 µM; stronger effect = higher value.
Setting [14] is: H69AR cells + 2 uM doxorubicin, measured here: viability with 2 uM doxorubicin, stronger effect = lower value.
The mark [15] stands for this setting: H69AR cells, compound alone cytotoxicity.

Usually viability stands for a read-out of living cells in per cent, often relative to untreated cells. By inhibition is commonly meant the drop in the measured response relative to a control, in per cent.

Turning to `CCN(CC)S(=O)(=O)c1ccc2c(c1)nc(SCn1nnc3ccccc3c1=O)n2CC`, the viability in [1] is 74% (inactive); in assay [2], 81.1% (inactive); in [3], 83.2% (inactive); in assay [4] (setting [14]) it was 74.6%; in assay [4] (setting [15]) it was 83.2%; in [10], 90.7% (inactive). Moreover, the viability in assay [11] was 103% (inactive). Also, in [4] (H69AR cells + 2 uM doxorubicin), the differential viability (reversal) was 8.64% (inactive). For the same compound, the inhibition in assay [5] was -4.93% (inactive); in [6], -2.36% (inactive); in assay [12], 2.54% (inactive). In addition, the growth inhibition in assay [7] was -1.67% (inactive); in assay [8], -5.42% (inactive). For the same compound, in [9], the viability increase is 2.88% (inactive). Further, the RAM network inhibition in [13] is 7.57% (inactive).
Consider `COc1cc(C(=O)N2CCN(c3cc(Cl)ccc3Cl)CC2)cc(OC)c1OC`, for which the viability was 77.5% (inactive) in [1]; 20.1% (active) in assay [2]; 29.8% (active) in assay [3]; 84.1% in assay [4] (setting [14]); 29.8% in assay [4] (setting [15]); 21.5% (active) in assay [11]. The differential viability (reversal) in [4] (H69AR cells + 2 uM doxorubicin) is -54.3% (inactive). Besides, the inhibition in [5] was -4.27% (inactive); in [6], 0% (inactive); in [12] it was 0.575% (inactive). Moreover, the growth inhibition in assay [7] is -13.2% (inactive); in assay [8], -8.44% (inactive). Further, the viability increase in assay [9] is -6.62% (inactive). Further, the RAM network inhibition in assay [13] is 2.03% (inactive).
For `CC1(C)CC2CC(C)(CN2S(=O)(=O)c2ccc(N)cc2)C1` (centres undefined), the viability in [1] was 120% (inactive); in assay [2], 99.6% (inactive); in assay [3], 89.4% (inactive); in assay [4] (setting [14]), 80.9%; in [4] (setting [15]), 89.4%; in [10], 88% (inactive). In assay [11], the viability was 87.6% (inactive). The differential viability (reversal) in assay [4] (H69AR cells + 2 uM doxorubicin) was 8.43% (inactive). In addition, the inhibition was -8.93% (inactive) in assay [5], -8.36% (inactive) in assay [6] and 0.505% (inactive) in [12]. The figures for the growth inhibition in [7] and in assay [8] were -0.15% (inactive) and 8.29% (inactive), respectively. Also, in [9], the viability increase is -2.62% (inactive). For the same compound, the RAM network inhibition in assay [13] was 9.14% (inactive).
Turning to `OC(CNCCc1ccccc1)c1ccccc1` (centres undefined), the viability in [1] is 101% (inactive); in assay [2], 101% (inactive); in assay [3], 91.2% (inactive); in assay [4] (setting [14]), 81.4%; in assay [4] (setting [15]), 91.2%; in [10], 95.4% (inactive). Moreover, in assay [11], the viability is 94.1% (inactive). Moreover, in assay [4] (H69AR cells + 2 uM doxorubicin), the differential viability (reversal) is 9.8% (inactive). Further, the results for the inhibition in [5], in [6] and in assay [12] were -5.07% (inactive), 2.36% (inactive) and 0.865% (inactive), respectively. In addition, the results for the growth inhibition in [7] and in assay [8] were -6.34% (inactive) and -6.08% (inactive), respectively. Further, in assay [9], the viability increase is -0.36% (inactive). The RAM network inhibition in assay [13] was 0.66% (inactive).
In the case of `Clc1c(CSc2nc3ccccc3o2)nc2sccn12`, the viability in assay [1] was 116% (inactive); in [2], 82% (inactive); in assay [3] it was 92.9% (inactive); in assay [4] (setting [14]), 79.8%; in assay [4] (setting [15]), 92.9%; in assay [10] it was 77.3% (inactive). Besides, the viability in [11] is 81% (inactive). Besides, the differential viability (reversal) in [4] (H69AR cells + 2 uM doxorubicin) was 13.2% (inactive). Also, the inhibition in [5] was -1.04% (inactive); in assay [6], 2.95% (inactive); in assay [12] it was -0.115% (inactive). In addition, the growth inhibition in assay [7] is -13.5% (inactive); in [8], -9.04% (inactive). Besides, the viability increase in assay [9] was -6.43% (inactive). Besides, the RAM network inhibition in assay [13] was -0.26% (inactive).
On to `Cc1ccc2c(c1)C1CCCC3C1N2CC(=O)N3Cc1ccccc1` (centres undefined), for which the viability in assay [1] is 117% (inactive); in assay [3], 75.5% (inactive); in assay [4] (setting [14]) it was 81.3%; in assay [4] (setting [15]) it was 75.5%; in assay [11], 53.3% (inactive). Further, the differential viability (reversal) in [4] (H69AR cells + 2 uM doxorubicin) is -5.75% (inactive). Besides, the figures for the inhibition in assay [5], in assay [6] and in [12] were 0.27% (inactive), 0.97% (inactive) and 2.56% (inactive), respectively. The values for the growth inhibition in [7] and in assay [8] were -8.15% (inactive) and -24.9% (inactive), respectively. Also, the viability increase in assay [9] was -0.44% (inactive). Besides, in [13], the RAM network inhibition is 7.32% (inactive).
Consider `FC(F)(F)c1cc(-c2ccco2)nc(NCc2ccco2)n1`, for which the viability in assay [1] is 119% (inactive); in assay [2] it was 101% (inactive); in [3] it was 62.2% (inactive); in assay [4] (setting [14]), 77.8%; in assay [4] (setting [15]), 62.2%; in [11], 59.1% (inactive). Also, the differential viability (reversal) in assay [4] (H69AR cells + 2 uM doxorubicin) is -15.6% (inactive). In addition, the inhibition was -2.7% (inactive) in assay [5], 24.2% (inactive) in assay [6] and 1.14% (inactive) in assay [12]. For the same compound, the growth inhibition in assay [7] was 3.24% (inactive); in assay [8], -11.4% (inactive). In assay [9], the viability increase was -6.31% (inactive). The RAM network inhibition in [13] was -0.41% (inactive).
Consider `CCc1ccc(C(=O)NC2CCCCC2)s1`, for which the viability in assay [1] was 68% (inactive); in [2] it was 94.7% (inactive); in [3], 109% (inactive); in [4] (setting [14]), 90.7%; in [4] (setting [15]), 109%; in assay [10], 91.8% (inactive). Also, the differential viability (reversal) in assay [4] (H69AR cells + 2 uM doxorubicin) is 17.8% (inactive). For the same compound, the inhibition is -3.01% (inactive) in [5], 0.81% (inactive) in assay [6] and -0.215% (inactive) in assay [12]. The figures for the growth inhibition in assay [7] and in assay [8] were -14.4% (inactive) and 3.24% (inactive), respectively. Further, the viability increase in assay [9] is -0.13% (inactive). Further, the RAM network inhibition in assay [13] was 4.77% (inactive).
As to `CC1=C(C(N)=O)C(c2ccccn2)n2nc(SCc3ccccc3)nc2N1` (centres undefined), the viability was 88% (inactive) in assay [1]; 94% (inactive) in [2]; 93.8% (inactive) in assay [3]; 95.9% in assay [4] (setting [14]); 93.8% in [4] (setting [15]); 102% (inactive) in [10]. In addition, the viability in [11] was 95.6% (inactive). For the same compound, the differential viability (reversal) in assay [4] (H69AR cells + 2 uM doxorubicin) is -2.02% (inactive). For the same compound, the inhibition was -3.92% (inactive) in [5], -5.64% (inactive) in [6] and 0.46% (inactive) in assay [12]. Moreover, the values for the growth inhibition in assay [7] and in assay [8] were -2.97% (inactive) and 3.69% (inactive), respectively. Moreover, the viability increase in [9] is 2.38% (inactive). In assay [13], the RAM network inhibition is 2.59% (inactive).
For the compound `Cc1cc(NC(=O)CS(=O)(=O)c2cn(Cc3ccccc3Cl)c3ccccc23)no1`, the viability was 92% (inactive) in [1]; 79.2% (inactive) in assay [2]; 92.1% (inactive) in assay [3]; 81% in assay [4] (setting [14]); 92.1% in [4] (setting [15]); 47.8% (inactive) in [11]. For the same compound, in assay [4] (H69AR cells + 2 uM doxorubicin), the differential viability (reversal) is 11.1% (inactive). The figures for the inhibition in assay [5], in [6] and in assay [12] were -5.2% (inactive), 5.82% (inactive) and 2.17% (inactive), respectively. Also, the figures for the growth inhibition in assay [7] and in assay [8] were -4.35% (inactive) and -0.555% (inactive), respectively. The viability increase in [9] is -2.24% (inactive). Also, in assay [13], the RAM network inhibition is 3.11% (inactive).
On to `COCCN1C=C(C(=O)OC)C(c2cc3c(cc2Br)OCO3)C(C(=O)OC)=C1`, for which the viability was 97% (inactive) in assay [1]; 89.2% (inactive) in assay [2]; 84.5% (inactive) in [3]; 81.2% in [4] (setting [14]); 84.5% in assay [4] (setting [15]); 58.3% (inactive) in assay [10]. Further, the viability in assay [11] was 58.6% (inactive). Also, in [4] (H69AR cells + 2 uM doxorubicin), the differential viability (reversal) is 3.38% (inactive). The inhibition in [5] was -4.13% (inactive); in [6], -1.09% (inactive); in [12] it was 0.41% (inactive). Also, the growth inhibition in assay [7] is -12.8% (inactive); in assay [8], -14.6% (inactive). Further, in [9], the viability increase is -1.16% (inactive). The RAM network inhibition in assay [13] is 0.62% (inactive).
